High-throughput results (PubChem BioAssay)
Only some compounds are listed: those with a hit (about 8.5% of all), similar ones and a draw of the others.
ALDH1A1 block: inhibitors of human aldehyde dehydrogenase 1A1 | Purified ALDH1A1, NADH fluorescence, propionaldehyde substrate | 220,000 compounds, 7.3% hits | Potency, µM (series often up to 75.3 µM), inactives show at the highest dose activity, negative = inhibition, most hits filed as inhibitors | AID 1030; active = well fitted inhibition curve with a large enough effect, not every such curve was filed as active; inconclusive = small, poorly fitted or top-dose-only effect, or another doubt; inactive = no such curve, though single readings can be large or run the other way;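 note: potency is the fitted concentration of half-maximal effect; plate controls were no enzyme wells and a reference inhibitor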
KDM4E inh: blocks human JMJD2E demethylase activity. JMJD2E catalytic domain, FDH-coupled NADH fluorescence (FDH is formaldehyde dehydrogenase). Potency, µM (series often up to 57.1 µM), without a hit: top-dose activity change, negative = inhibition, actives largely listed as inhibitors. B2RXH2. 230,000 compounds, 1.6% hits. AID 2147; active = well fitted inhibition curve with a large enough effect, not every such curve was filed as active; inconclusive = small, poorly fitted or top-dose-only effect, or another doubt; inactive = no such curve, though single readings can be large or run the other way;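 note: potency is the fitted concentration of half-maximal effect; 0% = wells with enzyme and -100% = buffer wells without enzyme; nearly all actives have a fitted effect of over 50% in size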
Sfp inh: inhibitors of Bacillus subtilis Sfp phosphopantetheinyl transferase. Q9F4F7. Biochemical Sfp PPTase activity, qHTS. Potency, µM, inactives show largest response in the series, negative = inhibition, usual class: inhibitors. 310,000 compounds, 3.5% hits;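 note: the enzyme is Sfp with the accession as filed and its product quenches rhodamine fluorescence; potency is the fitted concentration of half-maximal effect; 0% = enzyme reaction without inhibitor and -100% = no enzyme wells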
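Buffer: 50 mM Hepes-Na pH 7.6, 10 mM MgCl2, 0.01% Nonidet P-40, 0.01% BSA. Enzyme 15 nM, pre-exposed to compound 15 min; substrates then added and fluorescence change tracked over 30 min.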
NPSR antagonist: neuropeptide S receptor (human) antagonism, cAMP. Q6W5P4. CHO-NPSR cells, cAMP TR-FRET, antagonist mode. Potency, µM (series often up to 38.3 µM), for inactives: top-dose activity change, negative = inhibition, actives largely listed as inhibitors. 220,000 compounds, 1% hits. AID 1461; note: potency is the fitted concentration of half-maximal effect; nearly all actives have a fitted effect of over 50% in size
Target sequence (Q6W5P4 whole entry, looked up): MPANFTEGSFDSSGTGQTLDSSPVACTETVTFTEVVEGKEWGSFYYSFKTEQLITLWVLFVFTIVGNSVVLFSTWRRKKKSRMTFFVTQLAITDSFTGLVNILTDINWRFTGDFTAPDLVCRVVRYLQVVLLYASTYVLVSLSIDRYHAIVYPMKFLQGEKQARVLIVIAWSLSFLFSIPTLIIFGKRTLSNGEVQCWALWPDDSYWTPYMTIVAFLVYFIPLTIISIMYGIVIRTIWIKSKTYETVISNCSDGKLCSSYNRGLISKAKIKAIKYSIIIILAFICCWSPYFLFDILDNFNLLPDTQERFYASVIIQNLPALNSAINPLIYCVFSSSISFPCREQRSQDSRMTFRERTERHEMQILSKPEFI
Coupling enz: counter-screen for Giardia aldolase inhibitors: coupling enzyme system; AID 2472; 290,000 compounds, 0.67% hits; activity change, negative = inhibition, % at 58.2 µM, hits read low; coupling enzyme system counterscreen, AmpLite Red fluorescence; in the data active = activity change below about -30%
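First, compound is pin-transferred into glyceraldehyde-3-phosphate coupling-enzyme reagent at 57.5 uM final and held 10 min at RT. Next, substrate, coupling system and AmpLite Red are added. After 20 min RT, fluorescence (525/598 nm) is read.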
GoLoco inh red: RGS12 GoLoco-Gai1 interaction inhibition. P63096. Gai1:RGS12 GoLoco peptide FP, rhodamine, 10 min. Potency, µM (highest dose often 61.6 µM), inactives show top-dose activity, negative = inhibition, actives largely listed as inhibitors. 230,000 compounds, 0.44% hits; active = well fitted inhibition curve with a large enough effect, not every such curve was filed as active; inactive = no such curve, though single readings can be large or run the other way; note: potency is the fitted concentration of half-maximal effect; nearly all actives have a fitted effect of over 30% in size
Target sequence (P63096 whole entry, looked up): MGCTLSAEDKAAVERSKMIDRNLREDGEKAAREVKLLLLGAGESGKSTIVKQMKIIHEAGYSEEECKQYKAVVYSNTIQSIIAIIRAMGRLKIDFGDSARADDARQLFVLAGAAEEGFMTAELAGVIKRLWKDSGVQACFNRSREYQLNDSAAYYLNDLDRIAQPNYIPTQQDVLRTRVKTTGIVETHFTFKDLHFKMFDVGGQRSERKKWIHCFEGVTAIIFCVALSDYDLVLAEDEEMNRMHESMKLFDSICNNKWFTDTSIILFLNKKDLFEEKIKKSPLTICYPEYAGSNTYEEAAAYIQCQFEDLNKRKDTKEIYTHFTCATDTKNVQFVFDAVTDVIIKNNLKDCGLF
An asterisk follows results filed as active; ? = inconclusive; · = not tested or not shown; [ ] = remark or other dose. Unless noted, calls come from the whole dose curve; as a rule, active = well fitted curve in the direction sought with a large enough effect; inconclusive = small, poorly fitted or top-dose-only effect, or another doubt; inactive = no such curve, though single readings can be large; an effect the other way counts as inactive or inconclusive. Unless noted, % is set by controls: 0 for no effect and ±100 for the full control effect.

SMILES	ALDH1A1 block	KDM4E inh	Sfp inh	NPSR antagonist	Coupling enz	GoLoco inh red
COc1cc(/C=C2/C(=O)NN(c3ccc(F)cc3)C2=O)cc(Cl)c1O	·	·	45µM*	·	1	·
O=C(CN1C2CCCC1CC(NC(=O)c1ccccc1)C2)Nc1ccccc1 (configuration not stated)	·	·	17%	·	-3	·
O=C1c2ccccc2C(=O)c2c1oc(C(F)(F)F)c2C(=O)c1ccccc1	?	10%	-10%	5µM*	-3	-32%
CC(=O)c1ccc(-n2c(-c3cc(-c4ccco4)[nH]n3)n[nH]c2=S)cc1	-9%	-8%	50µM*	-18%[46.1 µM]	0	-2%
O=[N+]([O-])c1ccc(N(c2ccccc2)c2ccccc2)cc1	?	8%	1%	-15%[46.1 µM]	0	-2%
CCc1nnc(NC(=O)c2nc(Cl)ccc2Cl)s1	·	·	5%	·	·	·
COc1ccc(Cl)cc1NC(=O)C1CC(c2ccccc2O)=NO1 (configuration not stated)	·	·	6%	·	2	·
COc1cc(CNn2cn[nH]c2=S)cc(Cl)c1OCc1ccc(F)cc1	?	3%	-4%	-22%	2	18%
COc1cc2c3nnc(-c4ccc(F)cc4)c-3cn(Cc3cccc(C)c3)c2cc1OC	2%	?	8%	-17%[46.1 µM]	-1	27%
COc1ccccc1C1=NNC(=NCc2ccccc2)SC1	?	?	-71%	-20%	0	3%
CC(=O)Nc1cccc(NC(=O)CSc2nc(C)c(C)c(C)c2C#N)c1	10µM*	1%	?	-4%[46.1 µM]	3	-14%
CCOC(=O)c1ccc(Cl)c(NC(=O)c2ccc(-c3ccccc3)cc2)c1	13%	3%	1%	27%[46.1 µM]	3	7%
COc1ccc(C(=O)OCC[N+]2(C)CCCCC2)cc1	9%	-9%	5%	7%	1	13µM*
O=C(CSc1nc(-c2ccccc2)nn1C(=O)c1ccccc1)Nc1cccc([N+](=O)[O-])c1	22µM*	-6%	0%	-10%[46.1 µM]	0	35%
O=C(Cc1ccc(S(=O)(=O)N2CCOCC2)s1)Nc1ccc2c(c1)CCC2	-11%	-2%	7%	-12%[46.1 µM]	1	5%
C[n+]1cccc(/C=N/NC(=O)CC23CC4CC(CC(C4)C2)C3)c1	·	6%	-7%	8%	2	4µM*
Cc1ccc(S(=O)(=O)N2c3ccccc3CC2C)cc1 (configuration not stated)	-4%	-1%	15%	-23%	-1	-1%
CC1Cc2cc(S(=O)(=O)N3CCC(C(=O)N(C)Cc4ccccc4)CC3)ccc2N1C(=O)C1CC1 (configuration not stated)	·	·	12%	·	0	·
S=C(Nc1ccc(Cl)cc1Cl)Nn1cnnc1	5%	-1%	13µM*	26%	1	-4%
CC(C)NC(=O)N1CC[C@@]2(CCCN(C(=O)Oc3ccccc3)C2)C1	30%	·	-2%	·	5	13%
O=c1[nH]c(C(Cl)(Cl)Cl)nc2ccc3ccccc3c12	·	·	22%	·	0	·
O=C(CNC(=O)c1ccccc1Br)N/N=C/c1ccccc1O	-12%	25µM*	20%	-1%	-2	3%
O=C(NCc1ccccn1)C(=O)NCC1OCCN1S(=O)(=O)c1ccc(F)cc1 (configuration not stated)	·	·	-2%	·	·	·
CCOc1ccc(N(Cc2cc3cc(C)ccc3[nH]c2=O)S(=O)(=O)c2ccccc2)cc1	·	·	22%	·	·	·
COc1ccc(CCNC(=O)CN2CCC(C)CC2)cc1OC	11µM*	2%	-5%	-21%[46.1 µM]	-1	-21%
SMILES	ALDH1A1 block	KDM4E inh	Sfp inh	NPSR antagonist	Coupling enz	GoLoco inh red
Cc1cc(C(=O)NCC(=O)OCC(=O)Nc2ccc(OC(F)F)cc2)ccc1[N+](=O)[O-]	3.2µM*	-9%	0%	17%	0	-2%
C=CCCC(=O)N1CCCC(C(=O)c2cccc(OC)c2)C1 (configuration not stated)	·	·	17%	·	3	·
CN(C)c1ccc(Nc2nc(N)c3ccccc3n2)cc1	·	·	25µM*	·	-1	·
Cc1ccc(-n2c(C)cc(C(=S)N3CCOCC3)c2C)cc1C	28µM*	7%	-23%	?	1	-14%
O=C(C[n+]1ccc(CCSc2ccc(F)cc2)cc1)c1ccccc1	?	?	50µM*	-26%	-10	90%
CC(=O)c1ccc(NS(=O)(=O)c2ccc(CC(C)C)cc2)cc1	6.3µM*	0%	13%	-4%[46.1 µM]	10	-10%
Cc1cccc(CSc2nc3c(cc2C#N)CCC3)c1	18%	5%	-2%	?	0	11%
Cc1ccc(-c2nn3c(-c4ccco4)nnc3c3ccccc23)cc1S(=O)(=O)NCC1CCCO1 (configuration not stated)	?	3%	50µM*	-1%[46.1 µM]	-1	20%
O=C(NC1CCCCC1)c1ccc(CNc2nc(=S)[nH]c3ccccc23)cc1	5%	7%	?	-22%	0	2%
NS(=O)(=O)c1ccc(NC(=O)COC(=O)c2cnc(Cl)c(Cl)c2)cc1	20µM*	-1%	6%	-1%	3	-2%
O=C(c1ccco1)N1CCN(Cc2cccc3ccccc23)CC1	·	·	?	·	-1	·
COc1cc(O)c(C(=O)c2ccccc2)cc1O	-12%	?	11µM*	·	-47*	-31%
Cc1cccc(/C=N\NC(=O)c2csnn2)c1	-52%	7%	40µM*	-6%[46.1 µM]	-6	-12%
Cc1ccc(NNC(=O)c2cc(C(C)(C)C)nn2Cc2ccccc2)cc1	15µM*	8%	9%	?	-6	0%
CS(=O)(=O)N(CC(=O)Nc1ccccc1C(=O)N1CCOCC1)c1cccc([N+](=O)[O-])c1	·	·	26%	·	·	·
O=C(CCl)c1ccc(Cc2ncc(C(F)(F)F)cc2Cl)s1	0.71µM*	-1%	-20%	-11%[46.1 µM]	3	7%
O=C(COC(=O)c1cncc(Br)c1)NCc1ccc(F)cc1	-2%	-9%	24%	8%	2	10%
CCN(CC)CCCC(C)n1c(-c2ccccc2)nc2c(NCCOC)nc(C)nc21 (configuration not stated)	?	?	25%	·	4	-1%
Cc1ccc(NCCC(=O)c2cccc([N+](=O)[O-])c2)cc1	0.32µM*	-7%	2%	6%[46.1 µM]	1	-7%
